# PAFAH1B3 inh: inhibitors of human PAFAH1B3; recombinant PAFAH1B3, FP-rhodamine probe, fluorescence polarization; inhibition, % at 3.39 µM; 340,000 compounds, 0.28% hits;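 active = inhibition above the screen-wide average of all tested compounds plus 3 SD, cut at about 25% in these data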;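 also: 0% = enzyme with DMSO only and 100% = wells lacking PAFAH1B3 protein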
# eLon inh: inhibitors of E. coli Lon protease | P0A9M0 | purified E. coli Lon protease, fluorescence polarization | inhibition, % at 7.94 µM | 360,000 compounds, 0.42% hits; in the data active = inhibition above about 13%, passing the limit was not always enough;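 also: 0% = enzyme with probe and DMSO and 100% = no enzyme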
# PAFAH1B2 inh: blocks human PAF acetylhydrolase 1b catalytic subunit 2 | AID 492953 | 340,000 compounds, 1.2% hits | inhibition, % at 3.39 µM | recombinant PAFAH1B2, FP-rhodamine activity probe, fluorescence polarization | P68402;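 active = inhibition above the mean of all tested compounds plus 3 SD, cut at about 24% in these data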;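 also: 0% = enzyme with DMSO and 100% = wells lacking PAFAH1B2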
# pPAFAH FP inh: pPAFAH (human) enzyme inhibition | Q13093 | recombinant pPAFAH, FP-rhodamine probe fluorescence polarization | inhibition, % at 3.39 µM | 330,000 compounds, 1.5% hits | AID 463082;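 active = inhibition above the mean inhibition across the screen plus 3 SD, cut at about 25% in these data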;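 also: inhibitors block binding of the rhodamine activity-based probe so polarization drops; 0% = enzyme with DMSO and 100% = wells lacking pPAFAH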
# PAFAH2 inh: inhibitors of human PAFAH2; 340,000 compounds, 0.99% hits; inhibition, % at 3.39 µM; recombinant PAFAH2, FP-rhodamine activity probe, fluorescence polarization; Q99487;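 active = inhibition above the mean over all tested compounds plus 3 SD, cut at about 30% in these data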;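 also: inhibitors block probe labeling of enzyme so polarization drops; 0% = enzyme with DMSO and 100% = wells lacking PAFAH2 protein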
# Rin1-Abl PPI inh: inhibitors of human Rin1-Abl protein interaction. TR-FRET Rin1/Abl binding, biochemical. inhibition, % at 7.35 µM. 360,000 compounds, 0.4% hits. AID 588664; in the data active = inhibition above about 5%, passing the limit was not always enough
# * hit, by the source's call; . = not tested or not shown. Only some compounds are listed: those with a hit (about 3.1% of all), similar ones and a draw of the others.
SMILES,PAFAH1B3 inh,eLon inh,PAFAH1B2 inh,pPAFAH FP inh,PAFAH2 inh,Rin1-Abl PPI inh
CCNC(=O)C1(C)CCCN(C(=O)c2ccnc(Cl)c2)C1 (stereo unspecified),.,4,.,.,.,1
N#CCC(=O)Nc1ccc(C(=O)NCCC(c2ccccc2)c2ccccc2)cc1,-9,-4,-7,34*,-13,3
Nc1[nH]c(C(=O)c2ccccc2)c(-c2ccc(Cl)cc2Cl)c1C(=O)c1ccc(Br)cc1,.,-9,.,.,.,.
COc1cc(O)c(C=Nc2ccccc2NS(=O)(=O)c2ccc(C)cc2)c(OC)c1,4,-31,-2,.,2,4
Cn1c(SCc2ccc(Br)cc2)nnc1-c1cccs1,-1,-9,24*,2,0,-5
Cc1ccc(C)c(N2C(=O)CC(Cc3ccccc3)C2=O)c1 (stereo unspecified),4,1,1,2,2,2
CCn1c(SCC(=O)Nc2oc(-c3ccccc3)c(-c3ccccc3)c2C#N)nnc1-c1ccco1,9,3,25*,21,11,-3
COc1ccc(C(=O)OCCN2CCCCC2)cc1,7,-1,6,2,1,-1
O=C(COC(=O)c1cccc2ccccc12)Nc1ncc(C(F)(F)F)cc1Cl,-4,-2,-1,2,-1,0
CCCCNC(=O)COC(=O)c1cc(Br)ccc1Cl,6,-1,4,3,16,-1
Cc1ccc(S(=O)(=O)c2cc(OC(=O)c3ccco3)ccc2OC(=O)c2ccco2)cc1,0,-4,3,0,9,0
COC(=O)C1CSc2[nH]c(=O)sc2C1c1ccccc1 (stereo unspecified),3,19,28*,2,11,0
CN(Cc1nc(-c2cccs2)no1)CC(O)c1ccccc1 (stereo unspecified),3,1,4,6,-1,3
O=C(NCc1ccco1)c1ccccc1NS(=O)(=O)c1ccc(Cl)s1,-1,-7,14,10,5,2
COc1cccc(C(=O)NC(=S)N2CCN(c3ccc(C(F)(F)F)cc3[N+](=O)[O-])CC2)c1,7,4,2,26*,1,3
CCCCCCSc1nc(O)c(C2OC(=O)c3c2ccc(OC)c3OC)c(=O)n1CC (stereo unspecified),3,-3,24,31*,15,1
CCOC(=O)N1CCN(C(=O)c2ccccc2NC(=O)COc2ccccc2)CC1,-1,6,49*,3,-4,-1
Cc1ccc(Sc2ccc(/C=C3/C(=O)NN(c4ccccc4)C3=O)o2)cc1,6,-1,36*,19,23,0
NS(=O)(=O)c1ccc(NC(=O)COC(=O)c2cnc(Cl)c(Cl)c2)cc1,12,-1,3,-4,6,-1
CCCc1cc(=O)oc2cc(C)c(CN3CCCC3)c(O)c12,8,-3,2,25*,23,1
CC(=O)Nc1ccc(NC(=O)COC(=O)c2ccc(Cl)nc2)cc1,7,1,0,.,1,-3
CCCc1ccc(C2C3=C(CC(C)(C)CC3=O)NC3=C2C(=O)c2ccccc23)cc1 (stereo unspecified),9,10,12,6,6,-1
COc1ccc(-c2oc(=O)c3cc(OC)c(OC)cc3c2-c2ccc3c(c2)OCO3)cc1,-7,-9,0,27*,-6,-1
Cc1nc(C(F)(F)F)ccc1C(=O)Nc1ccccc1N1CCOCC1,4,-3,5,-3,0,-1
Cc1cc(=O)oc2c3c(cc(OCC(=O)N[C@@H](CC(C)C)C(=O)O)c12)OC(C)(C)CC3,4,-7,35*,0,13,0
SMILES,PAFAH1B3 inh,eLon inh,PAFAH1B2 inh,pPAFAH FP inh,PAFAH2 inh,Rin1-Abl PPI inh
C[C@H]1COC(=O)[C@@H](Cc2ccc(F)cc2)C/C=C\C[C@@H](CC(=O)N[C@@H](CO)Cc2ccccc2)C(=O)N1,4,-4,25*,2,3,-1
Cc1cc(Br)cn2c(Cc3ccsc3)c(-c3cccc(Cl)c3)nc12,.,-5,.,.,.,-14
COc1ccc(CCC(=O)NCc2cn3ccccc3n2)cc1,5,3,3,-1,-2,-1
O=C(COC(=O)Cc1ccsc1)Nc1ccc(F)cc1Cl,4,5,-2,29*,-4,1
Cc1c(NC(=O)COC(=O)c2ncc(Cl)c(Cl)c2Cl)c(=O)n(-c2ccccc2)n1C,8,-2,1,15,-6,-4
O=C(Cc1coc2cc(O)ccc12)NNC(=O)c1cccs1,7,-2,12,-3,5,-1
C[C@H](CO)N1C[C@H](C)[C@@H](CN(C)S(=O)(=O)c2ccc(Cl)cc2)Oc2ccc(NS(=O)(=O)c3ccccc3)cc2CC1=O,0,19*,10,21,11,-1
Cc1ccc(Cc2cnc(N3C(=N)SC(C)C3=O)s2)cc1 (stereo unspecified),-6,-4,75*,25*,13,3
COc1ccc(N(C(=O)c2snc(C(N)=O)c2N)C(C(=O)NC2CCCC2)c2ccc(F)cc2)c(OC)c1 (stereo unspecified),-11,0,-2,3,-7,5
O=C(N/N=C/c1ccc(O)cc1O)c1ccc(NC(=O)C2CCCCC2)cc1,37*,5,33*,23,-12,-1
COCCn1c(CCC(=O)O)ccc1-c1cccs1,-4,-12,-4,6,-4,0
O=C(/C=C/c1ccccc1)NCCOc1ccccc1,4,5,3,3,4,2
C=C1CCC[C@]2(C)C[C@H]3OC(=O)C(CN4CCCCC4CO)[C@H]3CC12 (stereo partly specified),5,-1,36*,-1,44*,2
COc1cccc(/C=C/C(=O)OCC(=O)Nc2ccc3c(c2)OCCO3)c1,.,-4,.,.,.,3
O=C(O)c1cc(NS(=O)(=O)c2cccc3ccccc23)ccc1O,0,-8,6,7,-1,0
Cc1[nH][nH]c(=O)c1C(c1ccc(-c2ccc(F)cc2)o1)c1c(C)[nH][nH]c1=O,15,-1,9,-3,7,3
C[C@H](CO)N1C[C@H](C)[C@@H](CN(C)C(=O)Nc2ccc(C(F)(F)F)cc2)Oc2ccc(NS(=O)(=O)c3cccs3)cc2C1=O,5,-5,2,13,10,5
Cc1noc(C)c1C(=O)OCC(=O)Nc1ccccc1SCC#N,4,-30,5,-4,-8,-2
Cc1oc2c(cc(NS(=O)(=O)c3ccc(C(C)C)cc3)c3ccccc32)c1C(=O)O,8,-2,15,32*,2,3
CN1CCN(C2=C(Cl)C(=O)C(c3cnc(N4CCCCC4)s3)=C(Cl)C2=O)CC1,18,8,15,41*,10,-2
Cc1cccc(OCCn2cc(/C=N/NC(=O)c3ccncc3)c3ccccc32)c1,23,6,7,28*,-15,1
O=C(O)C(Cc1c[nH]c2ccccc12)NS(=O)(=O)c1ccccc1 (stereo unspecified),0,0,24*,2,2,-3
CCn1ccc(C(=O)Nc2ccsc2C(=O)OC)n1,3,4,0,-3,1,-18
CC1CCCC(NC(=O)COC(=O)Cc2ccc(Cl)cc2)C1C (stereo unspecified),15,4,20,28*,16,2

# Bioassay records: PubChem, The Scripps Research Institute Molecular Screening Center
